Results as given in PubChem BioAssay (Tox21).
Records with an inconclusive call do not appear. Activity calls are given as the source filed them. Unless noted, the call rests on the fitted dose curve; in most records, active means well fitted curve in the direction sought with a large enough effect in the repeat runs; inconclusive means weak or mixed curves; inactive means no such curve, though single readings can be large; an effect the other way counts as inactive or inconclusive.

How the values were obtained:
[1] = qHTS assay to identify small molecule antagonists of the thyroid receptor (TR) signaling pathway - cell viability counter screen (AID 743064); further: nearly all actives have a fitted effect of over 50% in size
In short: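 Same-well viability check: GH3.TRE-Luc cells stimulated with 1 nM T3 alongside test compound for 23.5 h, followed by CellTiter-Fluor fluorescence.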

[2] = qHTS assay to identify small molecule antagonists of the thyroid receptor (TR) signaling pathway (AID 743065); further: series mostly up to about 70 µM; nearly all actives have a fitted effect of over 55% in size
In short: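 GH3.TRE-Luc rat pituitary cells carrying two TR response elements driving luciferase were plated for 4 h, given compound plus 1 nM T3 (final), and incubated 23.5 h at 37 C. ONE-Glo luminescence measured reporter inhibition; CellTiter-Fluor fluorescence tracked cytotoxicity.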

[3] = test system: thyroid hormone receptor (rat, GH3 cells); assay: qHTS assay to identify small molecule agonists of the thyroid receptor (TR) signaling pathway (AID 743066; calls by dose curve)
[4] = molecular target: Estrogen receptor (Homo sapiens) (UniProt P03372); assay: qHTS assay to identify small molecule antagonists of the estrogen receptor alpha (ER-alpha) signaling pathway (AID 743069; active means well fitted curve in the direction sought with a large enough effect in the signal ratio in the repeat runs, not every such curve was filed as active; the % refers to the signal ratio)
Chain of Estrogen receptor (Homo sapiens) (P03372 whole entry, looked up): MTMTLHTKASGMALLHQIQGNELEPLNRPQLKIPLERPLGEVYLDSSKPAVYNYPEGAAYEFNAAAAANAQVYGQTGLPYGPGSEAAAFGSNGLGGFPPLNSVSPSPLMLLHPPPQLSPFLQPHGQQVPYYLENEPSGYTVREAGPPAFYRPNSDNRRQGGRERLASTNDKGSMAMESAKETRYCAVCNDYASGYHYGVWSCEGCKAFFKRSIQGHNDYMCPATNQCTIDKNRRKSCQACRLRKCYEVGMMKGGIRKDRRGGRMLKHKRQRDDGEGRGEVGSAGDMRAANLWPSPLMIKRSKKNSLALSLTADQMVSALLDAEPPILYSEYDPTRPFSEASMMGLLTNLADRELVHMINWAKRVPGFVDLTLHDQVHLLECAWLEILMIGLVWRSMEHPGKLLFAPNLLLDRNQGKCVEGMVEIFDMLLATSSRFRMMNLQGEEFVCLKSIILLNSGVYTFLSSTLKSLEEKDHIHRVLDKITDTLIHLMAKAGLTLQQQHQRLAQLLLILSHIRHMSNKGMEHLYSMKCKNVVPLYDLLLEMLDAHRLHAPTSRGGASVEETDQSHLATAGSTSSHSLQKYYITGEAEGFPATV
In short: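 HEK293 cells stably carrying an ER-alpha-UAS-bla beta-lactamase reporter were pre-cultured overnight in 2% charcoal-stripped FBS medium. Test compounds in DMSO were added together with 17beta-estradiol for 18 hr at 37C. Read-out was fluorescence after 2 hr with LiveBLAzer B/G FRET substrate at room temperature.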

[5] = qHTS assay to identify small molecule antagonists of the estrogen receptor alpha (ER-alpha) signaling pathway - cell viability counter screen (AID 743074; calls by dose curve; further: nearly all actives have a fitted effect of over 45% in size)
[6] = molecular target: Estrogen receptor (Homo sapiens) (UniProt P03372); assay: qHTS assay to identify small molecule agonists of the estrogen receptor alpha (ER-alpha) signaling pathway (AID 743075; calls by dose curve)
[7] = molecular target: Estrogen receptor (Homo sapiens) (UniProt P03372); assay: qHTS assay to identify small molecule agonists of the estrogen receptor alpha (ER-alpha) signaling pathway using the BG1 cell line (AID 743079); further: nearly all actives have a fitted effect of over 20% in size
[8] = qHTS assay to identify small molecule antagonists of the estrogen receptor alpha (ER-alpha) signaling pathway using the BG1 cell line - cell viability counter screen (AID 743081);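 further: compound given together with 17beta-estradiol as the ER stimulus; series mostly up to about 70 µM; nearly all actives have a fitted effect of over 45% in size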
[9] = molecular target: Aromatase (Homo sapiens) (UniProt P11511); assay: qHTS assay to identify aromatase inhibitors (AID 743083); further: series mostly up to about 70 µM; nearly all actives have a fitted effect of over 55% in size
Chain of Aromatase (Homo sapiens) (P11511 whole entry, looked up): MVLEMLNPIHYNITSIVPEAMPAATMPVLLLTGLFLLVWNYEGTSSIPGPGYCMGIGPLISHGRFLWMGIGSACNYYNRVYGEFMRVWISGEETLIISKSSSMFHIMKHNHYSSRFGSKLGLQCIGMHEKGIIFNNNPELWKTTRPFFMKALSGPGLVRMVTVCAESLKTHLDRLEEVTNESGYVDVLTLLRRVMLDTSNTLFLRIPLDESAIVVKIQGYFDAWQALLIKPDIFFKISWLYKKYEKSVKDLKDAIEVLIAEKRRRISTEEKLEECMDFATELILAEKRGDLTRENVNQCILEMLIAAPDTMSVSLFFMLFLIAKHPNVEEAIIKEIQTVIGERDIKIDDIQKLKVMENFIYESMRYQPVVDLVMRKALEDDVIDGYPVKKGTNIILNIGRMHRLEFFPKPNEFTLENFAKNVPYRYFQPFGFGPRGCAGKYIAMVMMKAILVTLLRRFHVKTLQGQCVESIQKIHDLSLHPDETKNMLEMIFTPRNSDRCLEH

[10] = molecular target: Aryl hydrocarbon receptor (Homo sapiens) (UniProt P35869); assay: qHTS assay to identify small molecule that activate the aryl hydrocarbon receptor (AhR) signaling pathway (AID 743085);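 further: HG2L7.5c1 human HepG2 liver cells with stably integrated DRE-driven firefly reporter; series mostly up to about 70 µM; nearly all actives have a fitted effect of over 15% in size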
Chain of Aryl hydrocarbon receptor (Homo sapiens) (P35869 whole entry, looked up): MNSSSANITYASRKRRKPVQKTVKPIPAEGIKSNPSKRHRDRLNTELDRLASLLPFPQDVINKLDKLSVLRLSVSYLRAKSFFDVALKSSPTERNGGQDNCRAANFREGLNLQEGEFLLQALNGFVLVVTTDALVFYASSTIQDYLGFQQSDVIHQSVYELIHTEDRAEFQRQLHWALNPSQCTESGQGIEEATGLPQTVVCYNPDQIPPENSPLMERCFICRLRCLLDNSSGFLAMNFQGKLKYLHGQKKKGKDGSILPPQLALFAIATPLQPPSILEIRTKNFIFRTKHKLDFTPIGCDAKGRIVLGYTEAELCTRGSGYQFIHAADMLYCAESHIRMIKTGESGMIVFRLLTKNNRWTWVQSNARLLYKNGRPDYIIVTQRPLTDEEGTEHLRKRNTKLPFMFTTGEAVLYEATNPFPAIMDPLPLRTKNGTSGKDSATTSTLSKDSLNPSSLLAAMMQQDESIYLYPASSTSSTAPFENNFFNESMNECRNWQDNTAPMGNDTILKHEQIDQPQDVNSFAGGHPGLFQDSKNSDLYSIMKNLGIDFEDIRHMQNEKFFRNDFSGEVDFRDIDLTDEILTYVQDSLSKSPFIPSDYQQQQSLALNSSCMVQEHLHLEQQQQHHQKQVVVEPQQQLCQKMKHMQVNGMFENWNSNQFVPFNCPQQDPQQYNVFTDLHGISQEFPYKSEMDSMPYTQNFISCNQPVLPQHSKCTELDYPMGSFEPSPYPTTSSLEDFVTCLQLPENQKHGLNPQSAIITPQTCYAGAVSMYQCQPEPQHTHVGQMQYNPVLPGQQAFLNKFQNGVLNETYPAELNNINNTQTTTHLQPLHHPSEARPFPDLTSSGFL
In short: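 Reporter assay in engineered HepG2 line HG2L7.5c1, whose plasmid carries twenty dioxin responsive elements upstream of firefly luciferase. Treatment lasted 24 h at 37C; ONE-Glo luminescence gauged induction.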

[11] = qHTS assay to identify small molecule that activate the aryl hydrocarbon receptor (AhR) signaling pathway - cell viability counter screen (AID 743086);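 further: HepG2 liver cells carrying the AhR DRE luciferase reporter; series mostly up to about 70 µM; nearly all actives have a fitted effect of over 45% in size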
In short: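 HepG2-AhR-luc (HG2L7.5c1) cells, 4000/well, were preincubated 5 h at 37C, exposed to compound in qHTS format for 24 hr at 37C, then given CellTiter-Fluor for 30 min; viability was read as fluorescence in the reporter wells.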

[12] = qHTS assay to identify small molecule antagonists of the peroxisome proliferator-activated receptor gamma (PPARg) signaling pathway - cell viability counter screen (AID 743194); further: nearly all actives have a fitted effect of over 55% in size
In short: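 PPARg-UAS-bla HEK293H cells were plated, rested 5 h at 37 C, then treated with compounds plus rosiglitazone (50 nM final) for 17 h at 37 C; viability was then read by CellTiter-Glo luminescence after 30 min at room temperature.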

[13] = qHTS assay for small molecule agonists of the antioxidant response element (ARE) signaling pathway - cell viability counter screen (AID 743203; calls by dose curve; further: nearly all actives have a fitted effect of over 55% in size)
In short: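 Cells (ARE-bla HepG2, 2,000/well) receive DMSO-dissolved compounds after a 5 hrs rest. Plates incubate 16 hrs at 37C/5% CO2. CellTiter-Glo luminescence is then recorded after 30 min at room temperature.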

[14] = qHTS assay for small molecule activators of the heat shock response signaling pathway - cell viability counter screen (AID 743209); further: nearly all actives have a fitted effect of over 50% in size
In short: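 Quantitative HTS format, Tox21 10K library. HeLa cells carrying an HSE-driven beta-lactamase reporter were treated 5 h at 37 C, then assessed for viability by CellTiter-Glo luminescence.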

[15] = qHTS assay to identify small molecule antagonists of the estrogen receptor alpha (ER-alpha) signaling pathway using the BG1 cell line (AID 743080; calls by dose curve;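 further: BG1 cells stimulated with 17beta-estradiol alongside compound; series mostly up to about 70 µM; nearly all actives have a fitted effect of over 25% in size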)
In short: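 Luciferase inhibition measured with ONE-Glo after 30 min at RT in BG1Luc4E2 cells given test compounds and 17beta-estradiol for 21.5 h at 37 C; CellTiter-Fluor viability read in the same wells beforehand.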

[16] = qHTS assay to identify aromatase inhibitors - cell viability counter screen (AID 743084)
[17] = qHTS assay for small molecule activators of the heat shock response signaling pathway (AID 743210; active means well fitted activation curve with a large enough effect in the signal ratio in the repeat runs, with a control signal flat, not every such curve was filed as active; the % refers to the signal ratio; further: series mostly up to about 63 µM)
In short: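 HSE-bla HeLa cells (beta-lactamase reporter under heat shock response elements) were exposed to compounds for 5 h at 37 C, then loaded with LiveBLAzer B/G FRET substrate for 2.5 h at room temperature before fluorescence reading.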

[18] = molecular target: Peroxisome proliferator-activated receptor gamma (Homo sapiens) (UniProt P37231); assay: qHTS assay to identify small molecule agonists of the peroxisome proliferator-activated receptor gamma (PPARg) signaling pathway (AID 743094; active means well fitted activation curve with a large enough effect in the signal ratio in the repeat runs, not every such curve was filed as active; the % refers to the signal ratio)
Chain of Peroxisome proliferator-activated receptor gamma (Homo sapiens) (P37231 whole entry, looked up): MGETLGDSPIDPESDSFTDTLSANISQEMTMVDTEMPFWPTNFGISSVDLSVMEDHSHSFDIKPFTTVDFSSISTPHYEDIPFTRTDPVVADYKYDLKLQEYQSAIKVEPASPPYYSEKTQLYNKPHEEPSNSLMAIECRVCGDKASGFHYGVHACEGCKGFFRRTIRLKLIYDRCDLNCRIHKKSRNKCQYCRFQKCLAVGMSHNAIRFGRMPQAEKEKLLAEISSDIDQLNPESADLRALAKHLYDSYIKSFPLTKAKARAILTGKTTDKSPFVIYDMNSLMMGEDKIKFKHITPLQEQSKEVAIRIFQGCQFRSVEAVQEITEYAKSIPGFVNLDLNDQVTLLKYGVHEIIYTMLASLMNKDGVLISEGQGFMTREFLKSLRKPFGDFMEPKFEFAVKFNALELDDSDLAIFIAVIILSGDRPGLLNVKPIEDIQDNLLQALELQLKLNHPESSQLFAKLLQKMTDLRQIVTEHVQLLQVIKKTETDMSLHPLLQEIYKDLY
In short: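 Stably transfected HEK293H cells (GeneBLAzer PPARg UAS-bla) were incubated with test substances for 17 h at 37C after a 5 h pre-incubation; beta-lactamase activity was then detected by FRET substrate fluorescence.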

[19] = molecular target: Peroxisome proliferator-activated receptor gamma (Homo sapiens) (UniProt P37231); assay: qHTS assay to identify small molecule antagonists of the peroxisome proliferator-activated receptor gamma (PPARg) signaling pathway (AID 743191; calls by dose curve; further: series mostly up to about 63 µM; nearly all actives have a fitted effect of over 30% in size)
In short: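 GeneBLAzer PPARg UAS-bla HEK293H cells carrying a UAS-driven beta-lactamase reporter were plated at 3000 cells/well, preincubated 5 h at 37C, then given compound for 17 h at 37C; LiveBLAzer B/G FRET substrate was read after 1 h at room temperature.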

[20] = qHTS assay for small molecule agonists of the antioxidant response element (ARE) signaling pathway (AID 743202; active means well fitted activation curve with a large enough effect in the signal ratio in the repeat runs, not every such curve was filed as active; the % refers to the signal ratio)
In short: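 Read-out: LiveBLAzer B/G FRET substrate fluorescence after 2 h at room temperature, following 16 h compound treatment at 37 C of HepG2 cells carrying an ARE-driven beta-lactamase reporter.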

Measured: Potency

CC(C)(C)C(=O)/C=C/c1ccc(Cl)cc1
not listed: [15] | [16] | [17] | [18] | [19] | [20]
inactive: all other assays above

NS(=O)(=O)c1cc2c(cc1Cl)NC(CSCc1ccccc1)=NS2(=O)=O
not listed: [18] | [19] | [20]
inactive: all other assays above

CCO[Si](CCCN=C=O)(OCC)OCC
not listed: [5] | [20]
inactive: all other assays above

Cc1ccc(Nc2ccc(O)c3c2C(=O)c2ccccc2C3=O)cc1
not listed: [10] | [20]
inactive: all other assays above

C=C(C)C(=O)NCCC[N+](C)(C)C
not listed: [5] | [18]
inactive: all other assays above

CCCCCC[C@@H](CCC)C(=O)O
not listed: [8] | [12] | [19]
inactive: all other assays above

C=C(C)C1CC=C(C)C(O)C1 (stereo not given)
not listed: [11] | [18] | [19]
inactive: all other assays above

CC12CCC(CC1=O)C2(C)C (stereo not given)
not listed: [18] | [19]
inactive: all other assays above

CC(C)CCCCCCN
not listed: [12] | [16]
inactive: all other assays above

CCCCN(CCO)CCO
not listed: [11] | [18]
inactive: all other assays above

CCN(CC)S(=O)(=O)c1ccc(C(=O)O)cc1
not listed: [11] | [19]
inactive: all other assays above

CCCc1ccc(N)cc1
not listed: [11] | [15]
inactive: all other assays above

C1CCCCCCCCCCC1
not listed: [4] | [17] | [18] | [19]
inactive: all other assays above
